# Screening data deposited in PubChem by National Center for Advancing Translational Sciences (NCATS).
# S2 tox – cell viability loss in ATXN counter-screen | AID 651635 | Potency, µM (doses to about 56.7 µM), usual class: cytotoxic | S2 cells (HEK-293 line with an ATXN2-luciferase reporter) viability, CellTiter-Fluor protease fluorescence, 24 h | 0.49% of 400,000 active; note: nearly all actives have a fitted effect of over 40% in size
# TDP1 cell noCPT – qHTS for Inhibitors of human tyrosyl-DNA phosphodiesterase 1 (TDP1): qHTS in cells in absence of CPT | DT40 Tdp1-/- hTDP1 cells, no CPT, ATP luminescence, 48 h | Potency, µM (top dose mostly 46.2 µM), without a hit: at the highest dose activity change, negative = growth inhibition, usual class: inhibitors | 15% of 420,000 active; note: % is set by controls: 0 for no effect and ±100 for the full control effect; nearly all actives have a fitted effect of over 55% in size
#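 Growth kinetics read by CellTiter-Glo luminescence after ≥48 hr at 37 °C. Cells: DT40 Tdp1-/- stably carrying human TDP1, 400 per well, compound exposure in the absence of CPT (DMSO vehicle).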
# TGFb SMAD3 inh – blocks TGF-b signaling; HepG2 CAGA-GFP TGF-b/SMAD3 reporter, GFP fluorescence, 18 h; TGF-beta stimulated, 500 pg/mL final; Potency, µM (top dose mostly 46.1 µM), for inactives: top-dose activity, negative = inhibition, usual class: inhibitors; 1.2% of 410,000 active; AID 588855; note: % is set by controls: 0 for no effect and ±100 for the full control effect; nearly all actives have a fitted effect of over 65% in size
#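 HEPG2 CAGA-GFP cells (1000/well, DMEM with 1% FBS) were pre-incubated 2 h at 37 degrees C, given compound by pin tool, then stimulated with TGF-beta at 500 pg/mL final for 18 h before per-cell GFP fluorescence imaging.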
# HepG2 viability – counter-screen for TGF-b inhibitors: cytotoxicity in HepG2 cells; AID 588856; Potency, µM (series often up to 46.1 µM), for inactives: top-dose activity change, negative = cytotoxicity, usual class: cytotoxic; HepG2 CAGA-GFP viability, ATP luminescence, 18 h; 0.76% of 410,000 active
#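 CellTiter-Glo luminescence gave cytotoxicity after 18 hours at 37 degrees C. The cells were HepG2 CAGA-GFP in 1% FBS DMEM, stimulated with 500 pg/mL TGF-beta after compound addition. %Activity was normalised to no-cell wells (complete cell-killing) and DMSO (no toxicity), and curves were fitted and classified.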
# ATXN2 expr inh – inhibitors of ATXN2 expression; HEK-293 ATXN2-luciferase reporter, luminescence, 24 h; Potency, µM (doses to about 57 µM), inactives show at the highest dose activity change, negative = inhibition, usual class: inhibitors; 0.72% of 360,000 active; note: % is set by controls: 0 for no effect and ±100 for the full control effect; nearly all actives have a fitted effect of over 55% in size
#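 ATXN2-luciferase reporter cells (luciferase flanked by upstream and downstream ATXN2 gene portions) were treated 24 h at 37 °C with compounds at up to 57 uM. SteadyGlo luminescence gave expression; GF-AFC fluorescence gave viability.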
# TDP1 cell CPT – growth inhibition of DT40 Tdp1-/-;hTDP1 cells with camptothecin (screen for TDP1 inhibitors); chicken DT40 Tdp1-/-;hTDP1 cells + 20 nM CPT, ATP luminescence, 48 h; Potency, µM (series often up to 46.2 µM), for the others: at the top dose activity change, negative = growth inhibition, actives largely listed as inhibitors; 12% of 420,000 active; note: % is set by controls: 0 for no effect and ±100 for the full control effect; nearly all actives have a fitted effect of over 55% in size
#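 Cell growth measured by CellTiter-Glo luminescence after a minimum 48 h, 37 C compound exposure with 20 nM CPT in Tdp1-knockout DT40 cells stably expressing hTDP1, seeded 400/well; qHTS titration format.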
# * marks the source's active call; other numbers are inactive results; i = inactive; ? = inconclusive; . = no result given. Only some compounds are listed: those with a hit (about 17% of all), similar ones and a draw of the others. Calls come from the whole dose curve; as a rule, active = well fitted curve in the direction sought with a large enough effect; inconclusive = small, poorly fitted or top-dose-only effect, or another doubt; inactive = no such curve, though single readings can be large; an effect the other way counts as inactive or inconclusive. Potency is the fitted concentration of half-maximal effect.
SMILES,S2 tox,TDP1 cell noCPT,TGFb SMAD3 inh,HepG2 viability,ATXN2 expr inh,TDP1 cell CPT
S=C(NN=C1CCCCCC1)Nc1ccc(Cl)cc1,i,29.1µM*,-10.9%,-2.0%,12.5%,29.1µM*
CCOc1ccc(NC(=O)c2cnc(Nc3ccccc3OC)c3ccccc23)cc1,i,?,0.4%,4.1%,22.5%,?
CC1=CC(=C2C(=O)c3ccccc3C2=O)C=C(C)O1,i,?,-1.4%,-19.2%,3.7%,10.3µM*
O=C(NC(=S)NNC(=O)c1ccccc1O)c1cccc([N+](=O)[O-])c1,i,23.1µM*,4.3%,3.7%,-10.2%,23.1µM*
CCOC(=O)c1cnc(Nc2nc3ccccc3o2)nc1C,i,3.16µM*,0.2%,-40.5%,2.82µM*,3.16µM*
COC(=O)CNC(=O)/C=C/c1ccc(OC)cc1,i,3.5%,-15.2%,-9.6%,20.7%,-7.6%
O=C(O)CC1Sc2ccccc2NC1=O (centres undefined),i,-19.9%,14.9%,-3.7%,-0.3%,-3.8%
CCOc1ccc(C(=O)Nc2cccc(-c3ccc(N4CCOCC4)nn3)c2)cc1OCC,?,10.3µM*,13.2%,6.8%,37.7%,?
COCCCNC(=O)c1c(N)n(-c2ccccc2)c2nc3ccccc3nc12,.,18.4µM*,-25.8%,-3.4%,-16.5%,?
Nc1nc(NCCCN2CCOCC2)nc(Nc2ccccc2F)c1[N+](=O)[O-],i,16.4µM*,0.7%,-10.9%,?,-11.4%
COc1ccc(CCNc2nc(-c3ccc(O)cc3)cs2)cc1OC,i,16.4µM*,?,-28.4%,?,16.4µM*
COc1ccc(NS(=O)(=O)c2ccc3[nH]c4c(c3c2)CCCCC4)cc1,?,23.1µM*,?,-59.2%,?,16.4µM*
Cc1ccc(N2C(=O)CSC23C(=O)N(CC(=O)Nc2ccc(C)cc2C)c2ccccc23)cc1 (centres undefined),i,?,-18.6%,-23.8%,4.1%,?
COc1ccc(S(=O)(=O)Nc2ccccc2C(=O)NCc2ccco2)cc1,i,?,-1.2%,10.5%,-2.8%,20.6µM*
CCN(CC)c1ccc(C=Nc2cc(C)ccc2C)c(O)c1,i,?,-12.9%,-8.1%,5.7%,-8.7%
CCCc1ccc(-c2cc(C(=O)NCCc3ccc(S(N)(=O)=O)cc3)c3ccccc3n2)cc1,i,11.6µM*,?,-59.8%,38.7%,14.6µM*
COC(=O)C[C@H]1C[C@H]2c3cc(NC(=O)C4CCC4)ccc3O[C@H]2[C@H](CO)O1,i,-22.7%,-5.8%,-9.8%,-1.2%,-5.0%
CCN(CC)c1ccc(NC(=O)CN2C(=O)CC(C)(C)S(=O)(=O)c3ccccc32)c(C)c1,i,16.4µM*,0.6%,-3.2%,-20.3%,14.6µM*
COc1ccc(/C=C(\NC(=O)c2ccc(C)cc2)C(=O)Nc2c(C)n(C)n(-c3ccccc3)c2=O)cc1,i,-29.2%,-2.2%,2.0%,.,-9.9%
CC(CNC(=O)c1cc(Cl)ccc1[N+](=O)[O-])NC(=O)c1cc(Cl)ccc1[N+](=O)[O-] (centres undefined),i,-20.6%,-1.2%,-10.9%,0.8%,-11.1%
CCCN1CCc2c(sc3nc(SCC)n(-c4ccccc4)c(=O)c23)C1,i,14.6µM*,0.0%,2.9%,1.6%,?
CCCN1CCc2c(sc3nc(SCC)n(-c4ccc(OC)cc4)c(=O)c23)C1,i,13µM*,-10.3%,-18.9%,12.3%,?
CCCNC(=O)C(Cc1ccccc1)NC(=O)c1ccc(-c2ccccc2)cc1 (centres undefined),i,?,4.9%,-4.3%,4.2%,-19.7%
Clc1ccc2c(N3CCCC3)ccnc2c1,i,?,-8.1%,-36.3%,-35.5%,?
Cn1cc(CN2CCc3ccccc3C2)c2ccccc21,?,?,-11.7%,-28.7%,?,9.2µM*
SMILES,S2 tox,TDP1 cell noCPT,TGFb SMAD3 inh,HepG2 viability,ATXN2 expr inh,TDP1 cell CPT
COc1ccc(-c2nc(CSCC(=O)N3CCN(c4cc(Cl)ccc4C)CC3)c(C)o2)cc1,.,16.4µM*,17.8µM*,-33.5%,.,13µM*
COc1cc(COc2ccc(S(=O)(=O)N3CCOCC3)cc2[N+](=O)[O-])ccc1OC(F)F,i,?,-25.6%,-23.0%,-26.5%,18.4µM*
COc1ccc(-c2c3c(=O)n(C)c(=O)n(C)c3c3c(-c4ccc(C)cc4)nc4ccccc4n23)cc1,i,-22.9%,9.1%,12.5%,-2.4%,-11.7%
COc1ccc(-c2ccc(C(C)=O)cc2)cc1C1C2C=CCC(C)C2C(=O)N1Cc1ccccc1 (centres undefined),.,.,-2.1%,3.4%,.,.
COc1ccc(C(=O)NCC(=O)OCCOc2ccc(Cl)cc2)cc1OC,i,-12.8%,14.4%,-0.2%,7.9%,-0.3%
CC(C)(CO)NC(=O)C12CC3CC(CC(Br)(C3)C1)C2,i,0.4%,-14.3%,-15.3%,-9.6%,10.9%
O=C(CNC(=O)c1ccc(Br)o1)NCc1ccccc1Cl,i,-2.9%,0.2%,20.6%,7.8%,11.5%
Cc1ccc(NC(=O)C2(C)CCN2C(=O)C2(c3ccc(Cl)cc3)CC2)cc1 (centres undefined),i,18.4µM*,-23.0%,-15.3%,-10.7%,14.6µM*
CC(=O)Nc1ccc(S(=O)(=O)NC2=C(N3CCN(Cc4ccccc4)CC3)C(=O)c3ccccc3C2=O)cc1,?,?,?,-131.3%,-30.5%,10.3µM*
O=C(COc1ccc2ccc(=O)oc2c1)Nc1cccc(S(=O)(=O)N2CCCCC2)c1,?,11.6µM*,-8.0%,3.3%,-28.5%,?
CCOC(=O)c1ccc(N2CCN(c3cc(C)ccc3C)CC2)c(NC(=O)Nc2ccc(CC)cc2)c1,.,?,3.5%,0.4%,.,?
COc1cccc(C(=O)Nc2ccc(Cl)c(C(F)(F)F)c2)c1,?,?,?,-37.5%,12.5%,?
O=C(CNC(=O)c1ccccc1)OCC(=O)c1cccc2ccccc12,.,?,15.8%,-3.5%,.,?
O=[N+]([O-])c1ccc(N2CCCCC2)cc1NCCOc1ccccc1,i,18.4µM*,-13.1%,4.0%,20.8%,29.1µM*
CC1CCC/C(=C\c2ccc(O)cc2)C1=O (centres undefined),i,-52.6%,?,-14.2%,.,-51.7%
